# Reference: article PMC7862700, “An all-to-all approach to the identification of sequence-specific readers for epigenetic DNA modifications on cytosine”
# How the values were obtained:
# Test in all cases: DAPPL (digital affinity profiling via proximity ligation, sequencing); 10 mM Tris-HCl pH 7.5, 50 mM NaCl, 1 mM DTT, 4% glycerol, room temperature, 30 min; GST-TFs on glutathione beads, 16-mer random dsDNA library, 0.1% formaldehyde crosslink after washing; high values mean tight binding
# FLI1 = target: T1, FLI1 (Homo sapiens, UniProt Q01543 1-452); details: protein: recombinant; tags: N-terminal GST; dsDNA, one strand shown
# T1 sequence: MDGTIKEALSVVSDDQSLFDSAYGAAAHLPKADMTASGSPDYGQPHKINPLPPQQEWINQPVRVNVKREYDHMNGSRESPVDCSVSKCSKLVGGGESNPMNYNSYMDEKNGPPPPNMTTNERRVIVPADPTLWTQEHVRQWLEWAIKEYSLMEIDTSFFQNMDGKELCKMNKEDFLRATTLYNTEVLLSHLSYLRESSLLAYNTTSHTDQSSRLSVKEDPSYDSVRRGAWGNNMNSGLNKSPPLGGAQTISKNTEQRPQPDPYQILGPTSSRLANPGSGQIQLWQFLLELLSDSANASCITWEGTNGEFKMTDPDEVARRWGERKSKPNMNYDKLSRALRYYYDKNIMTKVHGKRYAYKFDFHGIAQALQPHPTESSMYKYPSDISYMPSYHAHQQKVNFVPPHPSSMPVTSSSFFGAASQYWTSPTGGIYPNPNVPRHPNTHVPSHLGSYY
# Summary of the method: (§1)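 Human transcription factors fused to GST were expressed in yeast, captured on glutathione beads, given DNA barcodes and pooled with a GST-only negative control. Pools were incubated with 200 nmole of a 16-mer random double-stranded DNA library in Tris/NaCl/DTT/glycerol buffer at room temperature for 30 min. They were then washed, crosslinked with 0.1% formaldehyde, proximity-ligated (BsaI/T4 ligase, 1 h, 37 °C), PCR-amplified and sequenced on an Illumina NextSeq500. Binding signal is each 6-mer's read frequency for a factor divided by its frequency for the GST control.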
# ELK1 = target: T2, ELK1 (Homo sapiens, UniProt P19419 1-428); details: protein: recombinant; tags: N-terminal GST; dsDNA, one strand shown
# T2 sequence: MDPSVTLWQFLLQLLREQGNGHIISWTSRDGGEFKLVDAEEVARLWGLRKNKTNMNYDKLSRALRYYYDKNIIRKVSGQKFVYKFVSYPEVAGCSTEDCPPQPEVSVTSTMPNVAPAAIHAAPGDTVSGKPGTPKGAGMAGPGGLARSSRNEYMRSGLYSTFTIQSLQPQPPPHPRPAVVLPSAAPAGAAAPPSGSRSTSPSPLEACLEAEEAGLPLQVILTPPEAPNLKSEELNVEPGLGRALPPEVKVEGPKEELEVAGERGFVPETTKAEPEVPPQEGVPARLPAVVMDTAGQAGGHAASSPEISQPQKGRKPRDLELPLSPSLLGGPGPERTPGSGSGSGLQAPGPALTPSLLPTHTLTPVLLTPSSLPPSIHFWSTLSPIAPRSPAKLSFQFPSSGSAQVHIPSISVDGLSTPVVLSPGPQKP
# Summary of the method: as §1
# GABPA = target: T3, GABPA (Homo sapiens, UniProt Q06546 1-454); details: protein: recombinant; tags: N-terminal GST; dsDNA, one strand shown
# T3 sequence: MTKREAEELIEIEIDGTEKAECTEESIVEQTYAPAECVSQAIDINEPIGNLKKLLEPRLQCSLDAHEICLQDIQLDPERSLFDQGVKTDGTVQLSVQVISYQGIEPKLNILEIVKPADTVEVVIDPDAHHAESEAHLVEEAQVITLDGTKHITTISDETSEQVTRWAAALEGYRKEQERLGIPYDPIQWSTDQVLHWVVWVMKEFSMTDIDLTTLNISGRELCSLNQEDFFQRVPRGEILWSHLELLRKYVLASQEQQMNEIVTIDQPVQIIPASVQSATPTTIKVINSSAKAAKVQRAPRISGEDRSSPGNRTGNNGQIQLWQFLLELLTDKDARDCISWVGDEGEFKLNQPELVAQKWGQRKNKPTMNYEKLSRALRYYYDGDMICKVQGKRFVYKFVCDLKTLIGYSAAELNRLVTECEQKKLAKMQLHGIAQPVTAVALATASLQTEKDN
# Summary of the method: as §1
# ERG = target: T4, ERG (Homo sapiens, UniProt P11308 1-479); details: protein: recombinant; tags: N-terminal GST; dsDNA, one strand shown
# T4 sequence: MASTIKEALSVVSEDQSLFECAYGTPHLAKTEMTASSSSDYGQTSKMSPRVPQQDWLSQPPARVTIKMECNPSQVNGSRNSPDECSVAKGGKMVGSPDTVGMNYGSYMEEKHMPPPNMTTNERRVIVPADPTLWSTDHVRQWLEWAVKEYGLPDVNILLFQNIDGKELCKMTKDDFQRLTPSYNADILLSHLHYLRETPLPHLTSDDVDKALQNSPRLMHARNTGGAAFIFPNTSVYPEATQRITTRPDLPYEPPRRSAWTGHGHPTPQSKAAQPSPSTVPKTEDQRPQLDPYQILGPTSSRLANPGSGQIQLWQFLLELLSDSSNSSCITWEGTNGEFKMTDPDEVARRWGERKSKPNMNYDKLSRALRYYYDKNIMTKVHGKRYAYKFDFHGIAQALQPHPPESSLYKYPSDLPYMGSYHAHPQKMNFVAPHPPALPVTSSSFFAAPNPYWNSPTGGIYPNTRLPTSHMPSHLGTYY
# Summary of the method: as §1
# ELF1 = ELF1 (Homo sapiens, UniProt P32519 1-619); details: protein: recombinant; tags: N-terminal GST; dsDNA, one strand shown
# Sequence of ELF1 (P32519 whole entry): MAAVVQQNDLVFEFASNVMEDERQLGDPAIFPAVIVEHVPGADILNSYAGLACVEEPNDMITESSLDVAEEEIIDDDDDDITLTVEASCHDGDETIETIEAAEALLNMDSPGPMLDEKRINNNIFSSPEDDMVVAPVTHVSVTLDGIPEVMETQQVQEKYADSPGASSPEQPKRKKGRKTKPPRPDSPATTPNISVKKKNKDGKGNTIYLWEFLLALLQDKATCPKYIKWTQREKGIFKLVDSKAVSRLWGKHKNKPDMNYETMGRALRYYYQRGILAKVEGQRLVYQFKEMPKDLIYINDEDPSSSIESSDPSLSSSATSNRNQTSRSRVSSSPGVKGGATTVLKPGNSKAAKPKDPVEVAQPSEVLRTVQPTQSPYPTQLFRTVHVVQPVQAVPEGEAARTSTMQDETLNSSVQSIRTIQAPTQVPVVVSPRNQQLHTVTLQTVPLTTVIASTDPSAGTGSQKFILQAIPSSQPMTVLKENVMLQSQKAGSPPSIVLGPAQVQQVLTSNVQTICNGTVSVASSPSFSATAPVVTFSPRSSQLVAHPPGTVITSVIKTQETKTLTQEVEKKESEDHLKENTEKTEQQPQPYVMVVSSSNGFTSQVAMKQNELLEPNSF
# Summary of the method: as §1
# EHF = target: T5, EHF (Homo sapiens, UniProt Q9NZC4 1-300); details: protein: recombinant; tags: N-terminal GST; dsDNA, one strand shown
# T5 sequence: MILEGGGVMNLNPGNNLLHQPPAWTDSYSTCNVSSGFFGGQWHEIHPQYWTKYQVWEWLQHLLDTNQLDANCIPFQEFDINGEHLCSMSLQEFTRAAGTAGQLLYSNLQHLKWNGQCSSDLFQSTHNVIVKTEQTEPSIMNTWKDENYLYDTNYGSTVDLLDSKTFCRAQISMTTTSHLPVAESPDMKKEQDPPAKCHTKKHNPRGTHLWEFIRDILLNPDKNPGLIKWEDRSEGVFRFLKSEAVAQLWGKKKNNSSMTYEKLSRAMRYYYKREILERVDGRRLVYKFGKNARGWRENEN
# Summary of the method: as §1
# SPI1 = SPI1 (Homo sapiens, UniProt P17947 1-270); details: protein: recombinant; tags: N-terminal GST; dsDNA, one strand shown
# Summary of the method: as §1
# SPIB = SPIB (Homo sapiens, UniProt Q01892 1-262); details: protein: recombinant; tags: N-terminal GST; dsDNA, one strand shown
# Sequence of SPIB (Q01892 whole entry): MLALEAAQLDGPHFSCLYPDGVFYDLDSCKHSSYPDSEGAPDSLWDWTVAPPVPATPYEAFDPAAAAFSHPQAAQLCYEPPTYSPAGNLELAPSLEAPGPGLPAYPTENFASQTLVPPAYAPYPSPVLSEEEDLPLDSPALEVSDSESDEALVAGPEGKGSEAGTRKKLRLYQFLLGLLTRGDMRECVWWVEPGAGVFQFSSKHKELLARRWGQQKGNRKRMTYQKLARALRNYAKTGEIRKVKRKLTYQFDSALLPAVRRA
# Summary of the method: as §1
# ELK3 = target: T6, ELK3 (Homo sapiens, UniProt P41970 1-407); details: protein: recombinant; tags: N-terminal GST; dsDNA, one strand shown
# T6 sequence: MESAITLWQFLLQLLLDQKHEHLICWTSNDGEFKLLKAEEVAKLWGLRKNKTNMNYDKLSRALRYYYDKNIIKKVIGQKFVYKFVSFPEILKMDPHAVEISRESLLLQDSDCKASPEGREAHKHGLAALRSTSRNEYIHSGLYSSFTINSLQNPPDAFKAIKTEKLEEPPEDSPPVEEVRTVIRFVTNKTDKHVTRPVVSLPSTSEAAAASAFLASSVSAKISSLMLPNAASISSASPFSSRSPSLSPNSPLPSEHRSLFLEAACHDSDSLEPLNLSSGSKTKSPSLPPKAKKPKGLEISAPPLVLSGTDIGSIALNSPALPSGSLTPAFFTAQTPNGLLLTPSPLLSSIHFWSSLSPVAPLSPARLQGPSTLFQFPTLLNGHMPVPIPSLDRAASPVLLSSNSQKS
# Summary of the method: as §1
# FEV = target: T7, FEV (Homo sapiens, UniProt Q99581 1-238); details: protein: recombinant; tags: N-terminal GST; dsDNA, one strand shown
# T7 sequence: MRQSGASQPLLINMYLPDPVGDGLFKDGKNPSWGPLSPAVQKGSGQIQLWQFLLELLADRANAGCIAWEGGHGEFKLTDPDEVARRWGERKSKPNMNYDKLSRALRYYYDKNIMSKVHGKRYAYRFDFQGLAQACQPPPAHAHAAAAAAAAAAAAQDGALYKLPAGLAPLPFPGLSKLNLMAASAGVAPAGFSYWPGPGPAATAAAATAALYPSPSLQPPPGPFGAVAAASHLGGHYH
# Summary of the method: as §1
# ETV5 = ETV5 (Homo sapiens, UniProt P41161 1-510); details: protein: recombinant; tags: N-terminal GST; dsDNA, one strand shown
# Sequence of ETV5 (P41161 whole entry): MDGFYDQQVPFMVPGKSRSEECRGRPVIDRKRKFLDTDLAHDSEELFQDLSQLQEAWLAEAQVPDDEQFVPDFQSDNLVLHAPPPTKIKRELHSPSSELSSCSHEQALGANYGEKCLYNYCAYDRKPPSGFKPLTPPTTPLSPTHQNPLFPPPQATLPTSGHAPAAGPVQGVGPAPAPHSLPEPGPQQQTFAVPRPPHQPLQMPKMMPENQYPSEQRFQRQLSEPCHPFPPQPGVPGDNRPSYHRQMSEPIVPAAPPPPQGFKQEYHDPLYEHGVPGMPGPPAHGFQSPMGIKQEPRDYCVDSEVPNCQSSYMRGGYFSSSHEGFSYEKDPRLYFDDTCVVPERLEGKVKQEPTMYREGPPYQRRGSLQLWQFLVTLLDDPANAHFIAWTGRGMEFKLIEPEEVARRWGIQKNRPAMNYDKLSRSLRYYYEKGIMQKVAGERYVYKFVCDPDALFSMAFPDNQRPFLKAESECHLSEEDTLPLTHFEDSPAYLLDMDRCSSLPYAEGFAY
# Summary of the method: as §1
# HSF1 = HSF1 (Homo sapiens, UniProt Q00613 1-529); details: protein: recombinant; tags: N-terminal GST; chain copies: 3; dsDNA, one strand shown
# Sequence of HSF1 (Q00613 whole entry): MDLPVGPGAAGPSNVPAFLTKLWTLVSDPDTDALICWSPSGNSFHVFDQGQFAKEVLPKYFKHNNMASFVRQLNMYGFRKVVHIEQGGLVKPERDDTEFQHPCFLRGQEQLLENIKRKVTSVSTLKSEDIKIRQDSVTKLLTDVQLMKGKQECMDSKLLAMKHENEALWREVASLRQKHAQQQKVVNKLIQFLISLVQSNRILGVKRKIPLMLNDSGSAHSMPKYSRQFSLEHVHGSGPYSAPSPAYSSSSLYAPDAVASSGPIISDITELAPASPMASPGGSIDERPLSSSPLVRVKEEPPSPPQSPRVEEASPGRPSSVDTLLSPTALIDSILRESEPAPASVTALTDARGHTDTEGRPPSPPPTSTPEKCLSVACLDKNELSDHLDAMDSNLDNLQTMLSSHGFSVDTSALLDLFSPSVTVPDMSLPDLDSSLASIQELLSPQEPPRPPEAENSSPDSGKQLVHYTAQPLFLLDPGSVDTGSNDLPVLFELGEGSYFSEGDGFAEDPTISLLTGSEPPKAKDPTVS
# Summary of the method: as §1
# SPIC = target: T8, SPIC (Homo sapiens, UniProt Q8N5J4 1-248); details: protein: recombinant; tags: N-terminal GST; dsDNA, one strand shown
# T8 sequence: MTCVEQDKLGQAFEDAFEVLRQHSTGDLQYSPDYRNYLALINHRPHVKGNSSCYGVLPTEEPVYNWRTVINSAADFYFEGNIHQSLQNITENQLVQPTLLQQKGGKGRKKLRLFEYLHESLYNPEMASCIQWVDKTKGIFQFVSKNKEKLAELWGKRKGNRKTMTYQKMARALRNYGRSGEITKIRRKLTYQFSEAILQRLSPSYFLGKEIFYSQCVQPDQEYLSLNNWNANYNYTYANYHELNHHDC
# Summary of the method: as §1
# ELF4 = ELF4 (Homo sapiens, UniProt Q99607 1-663); details: protein: recombinant; tags: N-terminal GST; dsDNA, one strand shown
# Sequence of ELF4 (Q99607 whole entry): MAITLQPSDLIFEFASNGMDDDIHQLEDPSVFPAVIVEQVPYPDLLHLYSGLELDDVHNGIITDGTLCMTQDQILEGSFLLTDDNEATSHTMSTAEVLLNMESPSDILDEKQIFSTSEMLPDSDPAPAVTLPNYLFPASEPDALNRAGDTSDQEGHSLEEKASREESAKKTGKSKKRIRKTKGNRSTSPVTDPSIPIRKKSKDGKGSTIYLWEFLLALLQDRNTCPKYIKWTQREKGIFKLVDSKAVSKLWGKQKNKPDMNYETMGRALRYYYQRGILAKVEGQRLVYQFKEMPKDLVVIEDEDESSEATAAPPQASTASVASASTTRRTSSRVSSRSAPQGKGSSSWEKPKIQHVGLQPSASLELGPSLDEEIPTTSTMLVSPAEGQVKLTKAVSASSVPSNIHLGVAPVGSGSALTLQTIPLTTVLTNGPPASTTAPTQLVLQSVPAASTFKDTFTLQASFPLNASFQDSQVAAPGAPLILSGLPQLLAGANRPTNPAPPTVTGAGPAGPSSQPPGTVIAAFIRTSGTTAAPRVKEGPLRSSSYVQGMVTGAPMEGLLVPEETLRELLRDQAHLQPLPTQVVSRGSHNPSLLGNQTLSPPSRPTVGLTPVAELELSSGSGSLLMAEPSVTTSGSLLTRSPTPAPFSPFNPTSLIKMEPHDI
# Summary of the method: as §1
# ELK4 = target: T9, ELK4 (Homo sapiens, UniProt P28324-2 1-405); details: protein: recombinant; tags: N-terminal GST; dsDNA, one strand shown
# T9 sequence: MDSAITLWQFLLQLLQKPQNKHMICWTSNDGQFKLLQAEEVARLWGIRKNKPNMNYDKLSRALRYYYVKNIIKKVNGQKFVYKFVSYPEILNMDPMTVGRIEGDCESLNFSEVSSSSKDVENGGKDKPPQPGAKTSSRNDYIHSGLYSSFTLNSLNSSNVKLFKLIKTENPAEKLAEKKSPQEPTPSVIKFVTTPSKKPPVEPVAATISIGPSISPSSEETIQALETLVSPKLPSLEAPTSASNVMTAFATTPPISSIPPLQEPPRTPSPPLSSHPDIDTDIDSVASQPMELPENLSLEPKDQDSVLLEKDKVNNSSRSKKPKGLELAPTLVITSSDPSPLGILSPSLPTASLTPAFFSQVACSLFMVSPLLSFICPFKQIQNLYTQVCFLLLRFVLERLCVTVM
# Summary of the method: as §1
# ETV2 = target: T10, ETV2 (Homo sapiens, UniProt O00321 1-342); details: protein: recombinant; tags: N-terminal GST; dsDNA, one strand shown
# T10 sequence: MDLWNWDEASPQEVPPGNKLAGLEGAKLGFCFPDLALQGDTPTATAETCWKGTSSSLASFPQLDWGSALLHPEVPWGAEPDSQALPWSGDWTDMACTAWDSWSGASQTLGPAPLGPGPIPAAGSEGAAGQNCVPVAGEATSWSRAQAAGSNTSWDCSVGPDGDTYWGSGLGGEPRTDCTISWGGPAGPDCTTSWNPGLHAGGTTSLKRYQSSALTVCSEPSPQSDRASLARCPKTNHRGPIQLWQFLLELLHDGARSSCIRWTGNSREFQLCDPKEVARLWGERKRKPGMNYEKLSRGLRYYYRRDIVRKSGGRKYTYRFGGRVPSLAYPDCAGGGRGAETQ
# Summary of the method: as §1
# ELF3 = target: T11, ELF3 (Homo sapiens, UniProt P78545 1-371); details: protein: recombinant; tags: N-terminal GST; dsDNA, one strand shown
# T11 sequence: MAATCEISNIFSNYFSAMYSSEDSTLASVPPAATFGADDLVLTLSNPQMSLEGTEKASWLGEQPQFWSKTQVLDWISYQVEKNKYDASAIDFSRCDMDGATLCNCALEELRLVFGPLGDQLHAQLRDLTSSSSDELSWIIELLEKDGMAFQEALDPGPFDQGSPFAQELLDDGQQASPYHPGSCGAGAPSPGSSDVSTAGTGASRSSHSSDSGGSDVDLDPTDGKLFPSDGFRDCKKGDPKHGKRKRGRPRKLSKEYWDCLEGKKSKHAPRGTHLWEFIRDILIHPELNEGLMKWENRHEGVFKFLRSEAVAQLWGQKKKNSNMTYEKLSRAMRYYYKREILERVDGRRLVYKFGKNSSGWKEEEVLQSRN
# Summary of the method: as §1
# CRX = CRX (Homo sapiens, UniProt O43186 1-299); details: protein: recombinant; tags: N-terminal GST; dsDNA, one strand shown
# Sequence of CRX (O43186 whole entry): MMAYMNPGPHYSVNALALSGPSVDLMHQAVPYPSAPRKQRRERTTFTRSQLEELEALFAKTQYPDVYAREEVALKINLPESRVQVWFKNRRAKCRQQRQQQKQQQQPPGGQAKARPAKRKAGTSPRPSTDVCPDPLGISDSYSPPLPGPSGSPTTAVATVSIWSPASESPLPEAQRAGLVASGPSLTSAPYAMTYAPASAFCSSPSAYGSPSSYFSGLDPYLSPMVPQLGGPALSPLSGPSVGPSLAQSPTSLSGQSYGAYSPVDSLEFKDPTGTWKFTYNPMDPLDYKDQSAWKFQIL
# Summary of the method: as §1
# ETV1 = ETV1 (Homo sapiens, UniProt P50549 1-477); details: protein: recombinant; tags: N-terminal GST; dsDNA, one strand shown
# Sequence of ETV1 (P50549 whole entry): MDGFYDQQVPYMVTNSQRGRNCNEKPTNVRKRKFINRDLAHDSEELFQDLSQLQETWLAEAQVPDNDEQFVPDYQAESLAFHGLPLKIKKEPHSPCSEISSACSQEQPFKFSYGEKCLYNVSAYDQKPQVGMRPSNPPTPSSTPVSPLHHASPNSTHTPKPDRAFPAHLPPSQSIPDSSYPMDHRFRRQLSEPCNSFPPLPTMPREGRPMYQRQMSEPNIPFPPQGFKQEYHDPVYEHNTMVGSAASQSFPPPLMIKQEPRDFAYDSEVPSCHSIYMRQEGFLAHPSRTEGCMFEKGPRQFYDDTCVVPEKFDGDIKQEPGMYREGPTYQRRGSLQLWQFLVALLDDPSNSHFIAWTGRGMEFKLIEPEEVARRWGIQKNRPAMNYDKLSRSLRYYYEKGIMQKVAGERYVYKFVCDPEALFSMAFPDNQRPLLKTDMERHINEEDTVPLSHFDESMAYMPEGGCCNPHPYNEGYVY
# Summary of the method: as §1
sequence,measurement,setting,value
TCGCCC,binding signal,FLI1,"1.34 fold enrichment (6-mer frequency, TF over GST control)"
same,binding signal,ELK1,"1.4 fold enrichment (6-mer frequency, TF over GST control)"
same,binding signal,GABPA,"1.3 fold enrichment (6-mer frequency, TF over GST control)"
same,binding signal,ERG,"1.27 fold enrichment (6-mer frequency, TF over GST control)"
same,binding signal,ELF1,"1.31 fold enrichment (6-mer frequency, TF over GST control)"
same,binding signal,EHF,"1.27 fold enrichment (6-mer frequency, TF over GST control)"
same,binding signal,SPI1,"1.29 fold enrichment (6-mer frequency, TF over GST control)"
same,binding signal,SPIB,"1.25 fold enrichment (6-mer frequency, TF over GST control)"
same,binding signal,ELK3,"1.27 fold enrichment (6-mer frequency, TF over GST control)"
same,binding signal,FEV,"1.3 fold enrichment (6-mer frequency, TF over GST control)"
same,binding signal,ETV5,"1.24 fold enrichment (6-mer frequency, TF over GST control)"
same,binding signal,HSF1,"1.09 fold enrichment (6-mer frequency, TF over GST control)"
same,binding signal,SPIC,"1.49 fold enrichment (6-mer frequency, TF over GST control)"
same,binding signal,ELF4,"1.23 fold enrichment (6-mer frequency, TF over GST control)"
same,binding signal,ELK4,"1.19 fold enrichment (6-mer frequency, TF over GST control)"
same,binding signal,ETV2,"1.19 fold enrichment (6-mer frequency, TF over GST control)"
same,binding signal,ELF3,"1.22 fold enrichment (6-mer frequency, TF over GST control)"
same,binding signal,CRX,"1.07 fold enrichment (6-mer frequency, TF over GST control)"
same,binding signal,ETV1,"1.26 fold enrichment (6-mer frequency, TF over GST control)"
